# In PubChem BioAssay AID485364 (National Center for Advancing Translational Sciences (NCATS), 2010):
# Hit rate of the full screen: of about 360,000 compounds, about 11,000 (3.1%) were called active. About 4% were inconclusive and are not listed. The sample holds actives, similar compounds and a random draw of the others, so the mix is not that of the screen. Values without a mark were called inactive. Calls come from the whole dose curve; as a rule, active = well fitted inhibition curve with a large enough effect; inconclusive = small, poorly fitted or top-dose-only effect; inactive = no such curve, though single readings can be large or run the other way.
# Molecular target: Schistosoma mansoni thioredoxin glutathione reductase (TGR) (UniProt Q962Y6)
# Experiment: qHTS Assay for the Inhibitors of Schistosoma Mansoni Peroxiredoxins; note: nearly all actives have a fitted effect of over 60% in size
# Conditions: purified TGR, DTNB reduction, TNB absorbance 405 nm; series mostly up to 114 µM; activity change, negative = inhibition: at the top concentration
# Summary of the method: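 Kinetic colorimetric format: TGR-catalysed, NADPH-driven DTNB reduction monitored via TNB absorbance. Enzyme dispensed at 20 nM; compound exposure 15 min at room temperature before reaction start.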
# % is set by controls: 0 for no effect and ±100 for the full control effect; potency is the fitted concentration of half-maximal effect.
Compound,"activity change, negative = inhibition",Potency
Cc1ccc(CC2CC(=O)N(c3ccc4c(c3)OCCO4)C2=O)cc1 (stereo not drawn),0%,–
O=C1Cc2cc(S(=O)(=O)Nc3ccc(OC(F)(F)F)cc3)cc3c2N1CCC3,5.73%,–
CCOc1ccc(CNC(=O)Cn2cc3c(n2)-c2c(oc(C(=O)N4CCCC4)c2C)CC3)cc1,-0.78%,–
Cc1cccn2c(=O)c(C(=O)NC(C)c3ccccc3)cnc12 (stereo not drawn),-2.19%,–
CCCSc1nc2sc3c(c2c(=O)n1-c1cccc(Br)c1)CC(C)(C)OC3,7.71%,–
O=C(Nc1ccccc1Cl)N1CCC(CN2CCCCC2)CC1,2.55%,–
O=C(Cn1c(-c2cccs2)cc2ccccc21)NCCc1ccc(Cl)cc1,-1.12%,–
Cc1ccc(C)c(S(=O)(=O)n2cnc3ccccc32)c1,5.84%,–
O=C(c1ccc(Br)cc1)N(Cc1cccs1)c1ccc(F)cc1,-2.63%,–
O=C(NN1C(=O)C2C3C=CC(C4CC34)C2C1=O)c1ccc(Cl)cc1 (stereo not drawn),19.2%,–
CCCC(=O)NC(=S)Nc1ccc(CN2CCOCC2)cc1,0%,–
Cc1ccc(/C=C(\C#N)C(=O)Nc2cc(C)ccc2C)cc1,9.44%,–
COc1ccc(CNC(=O)c2cc3c(s2)-c2ccccc2OC3)cc1,0.527%,–
COc1c(Cl)cc(C(=O)N(Cc2ccccc2F)C2CCS(=O)(=O)C2)cc1Cl (stereo not drawn),15.1%,–
COc1ccc(C)cc1NC(=S)N1CCOCC1,–,17.8 µM (active)
CC(=O)N1c2ccccc2CC1C(=O)N1CCN(c2ccc(F)cc2)CC1 (stereo not drawn),1.54%,–
Cc1ccc(C)c(NC(=O)Cn2ccn(-c3ccc(F)cc3)c(=O)c2=O)c1,5.65%,–
CC(C)(C)c1ccc(S(=O)(=O)N2CCN(C(=O)c3cc(-c4ccc(Br)cc4)n[nH]3)CC2)cc1,2.88%,–
COc1cccc(CNC(=O)c2ccc3c(c2)N(Cc2ccc(C(F)(F)F)cc2)C(=O)c2ccccc2S3)c1OC,0.85%,–
O=C(CCc1cn(Cc2ccc(F)cc2)c2ccccc12)NC1CCCCC1,2.87%,–
Cc1cc(NC(=O)COn2nnc3ccccc32)no1,0.17%,–
CCOC(=O)c1ccc(NC(=O)CS(=O)(=O)c2cn(CC)c3ccccc23)cc1,1.35%,–
COc1ccc(/C=C(\C#N)C(=O)OCC(=O)N(C)C2CCS(=O)(=O)C2)cc1 (stereo not drawn),-0.0993%,–
COC(=O)COc1ccc2c(c1C)O/C(=C\c1ccco1)C2=O,–,10 µM (active)
CCOC(=O)c1c(-c2ccc(-c3ccccc3)cc2)csc1NC(=O)CCC(=O)O,1.62%,–

Compound,"activity change, negative = inhibition",Potency
Cn1c2ccc(F)cc2c2nnc(NN)nc21,–,50.1 µM (active)
CC/C(O)=N\S(=O)(=O)c1ccc(N=NN(C)C)cc1,9.42%,–
CCN(CC)P(=O)(/C(Cl)=C\Nc1c(C)n(C)n(-c2ccccc2)c1=O)N(CC)CC,–,89.1 µM (active)
CCc1ccccc1NC(=O)c1ccc(F)c(S(=O)(=O)NC2CCCCCC2)c1,46.2%,–
COc1ccc(CCNc2ncnc3c2cnn3-c2ccc(C)cc2)cc1,-0.478%,–
CCOc1ccc(NCCC(=O)c2ccc3c(c2)OCO3)cc1,–,1.41 µM (active)
COc1ccc(S(=O)(=O)N2CCC(C(=O)N3CCOCC3)CC2)cc1OC,–,79.4 µM (active)
CC(=O)c1ccc(NC(=O)CSc2c(C(C)C)cnc3c2c(=O)n(C)c(=O)n3C)cc1,-3.63%,–
CCOC(=O)N1CCC(NC(=O)c2cnn(-c3cccc(C)c3)c2C2CCN(C(=O)OC(C)(C)C)CC2)CC1,-12.9%,–
CCOC(=O)c1cc2c(=O)n3ccccc3nc2n(Cc2ccco2)c1=NC(=O)c1ccc(F)cc1,-33.8%,–
CN(C)c1cccc(C(=O)Nc2nc3ccc(S(=O)(=O)NC(C)(C)C)cc3s2)c1,-2.01%,–
Cc1cccc(N2CCN(c3ccc(C(=O)O)cc3NC(=O)c3ccccc3F)CC2C)c1 (stereo not drawn),-9.71%,–
Cc1cn(C)c(CC(=O)NCc2ccccc2)c1C(=O)O,6.43%,–
CCN(CC)c1ccc(NS(=O)(=O)c2cc(-c3cc(C)no3)ccc2C)c(C)c1,-22.1%,–
COC(=O)c1ccc(-c2noc(CN(Cc3ccccn3)CC3CCCO3)n2)cc1 (stereo not drawn),7.28%,–
Cc1ccc(CCNC(=O)c2ccc(CNS(=O)(=O)c3ccc(C)cc3)cc2)cc1,-4.55%,–
Cc1ccc2oc(=O)c3cnn(CC(=O)N4CCN(c5cccc(Cl)c5)CC4)c3c2c1,2.82%,–
COc1ccc(C(CCN(Cc2ccc(OC)c(OC)c2)C(=O)CCl)c2ccccc2)cc1 (stereo not drawn),–,8.91 µM (active)
CC1=Nc2cc(C(=O)NCc3ccc(C)cc3)ccc2Sc2ccc(Cl)cc21,-3.91%,–
CCc1ccc(NC(=O)C2CCCN2S(=O)(=O)c2ccc3nc(-c4ccccc4)[nH]c3c2)cc1 (stereo not drawn),-9.77%,–
CCN1C(=O)c2ccccc2Sc2ccc(NC(=O)Cc3ccc(OC)cc3)cc21,5.68%,–
COc1ccccc1CNS(=O)(=O)c1ccc(C)cc1,0.213%,–
COc1ccc(C(=O)c2c(C)oc3cc([N+](=O)[O-])c(O)c([N+](=O)[O-])c23)cc1,-31.7%,–
CCCC(=O)Nc1cc(C(=O)NCc2ccc(OC)cc2)ccc1S(=O)(=O)c1ccc(Cl)cc1,10.6%,–
COc1ccc(NS(=O)(=O)c2ccc3oc(SCC(N)=O)nc3c2)cc1,-0.717%,–

Compound,"activity change, negative = inhibition",Potency
Cc1ccc(CCNC(=O)c2nnc(Cc3cccc(F)c3)o2)cc1,-8.78%,–
O=S(=O)(Nc1ccc2nc(-c3ccco3)[nH]c2c1)c1ccccc1,–,10 µM (active)
COc1ccccc1NC(=O)c1cc(S(=O)(=O)NCCc2ccccc2)ccc1F,1.29%,–
COC(=O)c1cc(NC(=O)CCc2c(C)nc3c4c(C)cc(C)nc4nn3c2C)cc(C(=O)OC)c1,-4.76%,–
O=C1C(=O)N(CCCO)C(c2ccccc2)/C1=C(\O)c1ccc(Br)cc1 (stereo not drawn),11.9%,–
C=CCn1c(=S)[nH]c2scc(-c3ccco3)c2c1=O,–,8.91 µM (active)
COC(=O)/C=C\C(=O)Nc1cccc([N+](=O)[O-])c1,–,0.794 µM (active)
CN(C)Cc1c(C#N)c2ccccc2n1C,3.62%,–
O=C(/C=C/c1ccccc1Cl)Nc1ccc(S(=O)(=O)Nc2ncccn2)cc1,6.23%,–
COCCN1C(=O)C(=O)/C(=C(/O)c2ccc(S(=O)(=O)N3CCOCC3)cc2)C1c1ccc(O)c(OC)c1 (stereo not drawn),-15.2%,–
COc1ccc(N2C(=O)CC(SC(C)C)C2=O)cc1 (stereo not drawn),-11.8%,–
Cc1cccc2cc(CN(Cc3cccs3)C(=S)NCc3ccco3)c(=O)[nH]c12,5%,–
Cc1cc2c(cc1C)C(c1cccc(OC(C)C)c1)CC(=O)N2 (stereo not drawn),8.08%,–
CCOc1cccc(C(=O)Nc2nnc(S(=O)(=O)N(C)c3ccc(C)cc3)s2)c1,2.45%,–
Cc1c(-c2nsc(NC(=O)c3cccc(Cl)c3)n2)nnn1-c1ccccc1C(F)(F)F,9.29%,–
CCCN1C(=O)C(O)(CC(=O)c2ccc(CC)cc2)c2cc(Br)ccc21 (stereo not drawn),-0.17%,–
COc1ccc(C(=O)CSc2nnc(COc3ccccc3)n2Cc2ccco2)cc1,–,39.8 µM (active)
CC(C)N(Cc1nnc(-c2ccccc2Br)o1)C(=O)c1cc(Cl)nc2ccccc12,-0.676%,–
CN1C(=O)c2ccccc2Sc2ccc(NC(=O)Cc3ccc(Cl)cc3)cc21,2.52%,–
CC(=O)Nc1ccc(NC(=O)CN2CCCC(C)C2)c(Cl)c1 (stereo not drawn),9.99% [at 11.4 µM],–
O=[N+]([O-])c1c(NCCO)cc(Sc2nc3ccccc3s2)c2nonc12,–,0.1 µM (active)
COc1ccc(-c2nc3ccc(C(=O)NCc4ccc(C)cc4)cc3nc2-c2ccc(OC)cc2)cc1,7.37%,–
O=C(CCl)Nc1ccc(Sc2ccc(NC(=O)CCl)cc2)cc1,–,2.82 µM (active)
O=C(Nc1cc(C(F)(F)F)ccc1Cl)c1cc2nc(-c3ccc4c(c3)OCO4)cc(C(F)(F)F)n2n1,10%,–
CCOC(=O)c1ccc(NC2=CC(c3ccc(OCC)cc3)N(c3ccc(C(=O)OCC)cc3)C2=O)cc1 (stereo not drawn),-0.96%,–

Compound,"activity change, negative = inhibition",Potency
CCN(CC)c1ccc(C2C(C(N)=O)=C(C)Nc3nc(SCc4ccccc4)nn32)cc1 (stereo not drawn),2.58%,–
C#Cc1ccc([C@@H]2C=C(C(=O)O)O[C@H](OCCCCO)C2)cc1,–,39.8 µM (active)
COCCCn1c(CCC(=O)O)ccc1-c1ccc(F)cc1,–,44.7 µM (active)
CCN1CC=C2C(C#N)=C(N)C(C#N)(C#N)[C@H](c3ccoc3)[C@H]2C1,0.939%,–
COc1cc(C)cc(CN2CCC(Cc3ccccc3)CC2)c1O,-35%,–
CCOC(=O)N1CCc2c(sc3c2c(=O)n(-c2ccc(CC)cc2)c(=O)n3C)C1,4.2%,–
Cc1cccc(OCCSc2nc3ccc(NC(=O)COc4ccccc4C)cc3s2)c1,-8.79%,–
Cc1cnc(CN(C)C(=O)CC2C(=O)NCCN2Cc2cccc(F)c2F)[nH]1 (stereo not drawn),-24.1%,–
Cc1cc(=O)n2[nH]c(-c3sccc3-n3c(C)ccc3C)cc2n1,–,31.6 µM (active)
O=C(NCc1ccco1)C(=O)c1cn(CC(=O)N2CCCCCC2)c2ccccc12,–,31.6 µM (active)
COc1ccc(-c2nc3ccccc3o2)cc1NC(=O)c1cc([N+](=O)[O-])ccc1N1CCOCC1,3.13%,–
CCn1c2c(c(=O)n3ncc(C(=O)N4CCN(c5ccccc5)CC4)c13)CN(Cc1ccc(OC)cc1)CC2,-22.6%,–
CCN(CC)CCNC(=O)CN1N=C(c2ccc(OC)cc2)CCC1=O,0.497%,–
O=C(NC1CCCCC1)c1ccc(-c2ccc(Cl)cc2)o1,–,35.5 µM (active)
CCC(Sc1nnc(-c2ccc(OC)cc2)c(-c2ccc(OC)cc2)n1)C(=O)NC1CCCCC1 (stereo not drawn),-0.319%,–
Cc1ccc(-c2nnc(SCc3ccccc3C)o2)cc1,-5.42%,–
COc1ccc(-c2cc(NCc3ccc(F)cc3)n3cnnc3n2)cc1,-4.05%,–
O=C(C1CCCN(S(=O)(=O)c2cccc3nonc23)C1)N1CCN(c2ccccc2F)CC1 (stereo not drawn),-12.4%,–
O=C(/C=C/c1ccco1)Nc1cccc(-c2nc3ccccc3[nH]2)c1,–,14.1 µM (active)
O=C(c1ccc(Cl)cc1)n1nc(-c2cccnc2)nc1NCc1ccc(F)cc1,1.24%,–
O=C(CNC(=O)c1ccccc1)NCC(=O)OCC(=O)c1ccccc1,14.6%,–
CCc1cccc(NC(=O)CN(c2ccc(C)c(C)c2)S(=O)(=O)c2ccsc2C(=O)OC)c1,7.42%,–
Cc1cc2c(cc3c(SCc4nc(-c5ccccc5)oc4C)nnc(C)n32)o1,1.33%,–
